Experimental data published in PubChem BioAssay AID2391 (Southern Research Specialized Biocontainment Screening …, 2010).
In all, about 310,000 compounds went through this assay and about 410 (0.13%) were called active. Inconclusive results (about 2%) are left out. How the calls were made is not given here. Not all results are given here. Measured potencies and affinities stand elsewhere.

assay: inhibition of RSV-induced cytopathic effect – HEp-2 cells, primary 10 µM value included (AID 2391); conditions: at 10 µM, stronger effect = higher value

CPE inhibition, inactive:
Cc1c(C(=O)O)oc2ccc3c(c12)C(O)CC(C)(C)O3 (stereo unspecified) 1.72%
O=C(O)c1cc(C2CC2)nn1-c1ccccc1 -0.32%
CCc1ccccc1NC(=O)CN(C)C(=O)c1cc(C2CC2)nn1-c1ccccc1 0.49%
CCc1ccccc1NC(=O)CNC(=O)c1cc(C2CC2)nn1-c1ccccc1 -0.83%
CN(CC(=O)Nc1ccccc1Cl)C(=O)c1cc(C2CC2)nn1-c1ccccc1 1.34%
CCN(CC(=O)Nc1c(F)cccc1F)C(=O)C1CCN(C(=O)Nc2ccccc2)CC1 0.36%
O=C(NC1CCCC1)C1CC(=O)N(c2ccccc2)C1 (stereo unspecified) 1.22%
CS(=O)(=O)c1ccc(C(=O)OCC(=O)Nc2cccc(S(=O)(=O)N3CCCC3)c2)cc1 1.77%
O=C(CSc1nccn(-c2ccc(Br)cc2)c1=O)Nc1ccccc1F 0.04%
CSc1nc(Oc2ccc(C)cc2)cc(C(F)(F)F)n1 0.19%
CCNC(=S)N1CCN(c2nc(-c3ccc(F)cc3)cs2)CC1 2.45%
O=C(c1ccc(-c2ccccc2Cl)o1)N1CCN(S(=O)(=O)c2cccs2)CC1 0.24%
CCOC(=O)[C@H]1[C@H]2COc3cc(OC)ccc3[C@@H]2N2C(=O)CN(Cc3ccc(OC)cc3)C(=O)[C@@]12C 2.03%
COc1ccc(NC(=S)NCCN2CCC(C)CC2)cc1Cl -1.89%
CC(C)OCCCNC(=O)c1ccc2c(c1)NC(=O)c1ccccc1S2 3.89%
COc1ccc(C(=O)c2coc3ccc(OC(C)=O)cc23)cc1 4.53%
COc1ccc2occ(C(C)=O)c2c1 0.49%
CN1C=C(C(F)(F)F)C=C/C1=C(\C#N)c1nnc2n1CCCCC2 1.8%
COc1ccc(C2CCCN2C(=O)Nc2ccccc2)cc1OC (stereo unspecified) 2.18%
COc1ccc(CNC(=O)CCCn2nc(C)n3ccnc3c2=O)cc1 1%
C=Cn1cc[n+](CC(=O)c2cccs2)c1 0.58%
COc1ccc2[nH]cc(C(=O)CN3CCC(C)CC3)c2c1 0.91%
COc1ccc2[nH]cc(C(=O)CN3CCCCC3)c2c1 -0.42%
O=C1CCCN1c1ccc(C(=O)N(Cc2nnc(-c3ccc(Cl)cc3)o2)C2CC2)cc1 1.99%
O=C(c1ccc(Cl)c(S(=O)(=O)N2CCOCC2)c1)N(Cc1nnc(-c2ccccc2Cl)o1)C1CC1 14.6%
CC(C)CCOC(=O)C(C)Sc1n[nH]c(=O)[nH]c1=O (stereo unspecified) 8.79%
